Test [1] in a line: compounds binding Alexa647 anti-His antibody – biochemical, small-molecule microarray, 635 nm fluorescence, artefact control for SMM control protein annotation, primary screen (AID 1128).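 Also: score merges feature fluorescence with signal-to-noise for each printed compound spot.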 The settings on record: higher = more signal.
The subject of test [2] is Human papillomavirus type 1a E7 protein (residues 1-88). The experiment in a line: HPV1a E7 small-molecule binders, primary screen, biochemical, small-molecule microarray, residues 1-88, 635 nm (AID 1129). The settings on record: small-molecule microarray binding, fluorescence 635 nm; higher = more signal.
In test [3] the target is Focal adhesion kinase 1 (Homo sapiens) (UniProt Q05397). Nature of the test: PTK2 protein binding on printed compound slides – biochemical, small-molecule microarray, 635/667 nm fluorescence, BSA, DTT, primary screen (AID 1130).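 Also: composite of spot emission at 667 nm and signal to noise over triplicate slides.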 The note with it: 635 nm fluorescence, higher = more signal.
The test system of test [4] is Fibrinogen (Alexa647-labelled). The experiment in a line: Alexa647-fibrinogen binding to printed small molecules – biochemical, small-molecule microarray, 635/667 nm fluorescence, artefact control for SMM control-protein annotation, profiling panel (AID 1131).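 Also: z-score merges 667 nm fluorescence with per-spot signal-to-noise over triplicate slides.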 The note with it: fibrinogen-A647 binding fluorescence, higher = more signal.
Test [5] addresses Follistatin (Homo sapiens) (UniProt P19883). Nature of the test: FST protein binding to printed compounds – biochemical, small-molecule microarray, 635/667 nm fluorescence, primary screen (AID 1132). The settings on record: 635 nm fluorescence, higher = more signal.
For test [6], the target named is Fibroblast growth factor 2 (Homo sapiens) (UniProt P09038). Nature of the test: basic fibroblast growth factor binding to printed compounds – biochemical, small-molecule microarray, 635/667 nm fluorescence, primary screen (AID 1133). The note with it: FGF2, fluorescence 635/667, higher = more signal.
Test [7] in a line: JC-1 mitochondrial potential readout, lung cancer cells – cell-based, A549, JC-1 fluorescence, basal, 24 h, 100 nL, profiling panel (AID 1138).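 Also: A549 lung adenocarcinoma cells under basal conditions with no added stimulus; test concentration not given here.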 The settings on record: higher = more signal.
Test [8] relates to Lefty1. The experiment in a line: Lefty1 protein binding to printed compounds – biochemical, small-molecule microarray, 635/667 nm fluorescence, primary screen (AID 1139). The settings on record: fluorescence 635/667, higher = more signal.
Test [9] deals with wheat germ agglutinin (Triticum aestivum), Alexa647-labelled. The experiment in a line: Alexa647-WGA lectin binding to printed small molecules – biochemical, small-molecule microarray, 635/667 nm fluorescence, artefact control for SMM control-protein annotation, profiling panel (AID 1140).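 Also: score merges 667 nm feature emission with signal to noise over triplicate slides.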 The settings on record: WGA-A647 binding, 635 nm fluorescence, higher = more signal.
Test [10] concerns the target Luciferin 4-monooxygenase (Photinus pyralis) (UniProt P08659). The experiment in a line: inhibition of purified Photinus pyralis luciferase – biochemical, luminescence, purified enzyme, 2006 set, primary screen (AID 1141).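 Also: cell-free assay with purified firefly luciferase at 100 ng per well in PBS; test concentration not given here.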 The settings on record: purified firefly luciferase, SteadyGlo luminescence, 30 min; higher = more signal, called active from +8 up or from −8 down.

Test [11] concerns Wnt5a (protein binding on small-molecule microarray). The experiment in a line: small molecules binding Wnt5a protein – biophysical, small-molecule microarray, 635/667 nm fluorescence, primary screen (AID 1142).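 Also: fluorescence read at 667 nm with signal to noise per printed feature.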 The settings on record: 635 nm fluorescence, higher = more signal.
The nature of test [12]: ATP-based viability of Huh7 replicon cells – cell-based, CellTiter-Glo luminescence, basal, 48 h, cytotoxicity control for HCV replication inhibitor project, primary screen (AID 1143).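 Also: Huh7 hepatoma cells carrying a hepatitis C replication reporter with no stimulus; test concentration not given here.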 The note with it: higher = more signal, called active from +8 up or from −8 down. (In general: Replicon systems follow genome replication, usually without infectious particles.)
Test [13] can be described thus: Pseudomonas biofilm growth suppression – PAO1 strain, BacTiter-Glo luminescence, LB-PBS, primary screen (AID 1144). The note with it: P. aeruginosa PAO1 biofilm, 12 h, higher = more signal.
Test [14] can be described thus: basal CRE-LacZ reporter activity in PC12 – cell-based, unstimulated, primary screen (AID 1145). The settings on record: no forskolin, luminescence, 4.5 h, higher = more signal, called active from +8 up or from −8 down.
Test [15] in a line: forskolin-driven CRE-LacZ activity in PC12 – cell-based, CRE-LacZ reporter, forskolin-stimulated, primary screen (AID 1146).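 Also: PC12 cells with 6xCRE LacZ reporter stimulated by forskolin 10 µM; beta-galactosidase reporter signal reflecting CREB driven transcription.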 The settings on record: luminescence, 4.5 h, higher = more signal, called active from +8 up or from −8 down.
Test [16] deals with Streptavidin (Streptomyces avidinii) (UniProt P22629). The experiment in a line: compounds binding control protein streptavidin – biophysical, small-molecule microarray, 635/667 nm fluorescence, artefact control for SMM compound annotation, primary screen (AID 1147).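 Also: signal reflects streptavidin binding to arrayed compounds as a control protein.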 The settings on record: higher = more signal.
Test [17] can be described thus: probe aInhba binding on compound microarray – biochemical, small-molecule microarray, 635/667 nm fluorescence, primary screen (AID 1148).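 Also: score merges 667nm spot fluorescence with signal-to-noise for antibody binding to printed compounds.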 The note with it: higher = more signal.
Test [18] concerns the target Torsin-1A (Homo sapiens) (UniProt O14656). Nature of the test: TOR1A wild-type binding on microarray – cell lysate, small-molecule microarray, lysate, 635/667 nm, primary screen (AID 1149). The note with it: COS7 hTOR1A-WT lysate, 635 nm fluorescence, higher = more signal.
The target is the same in test [19]. The experiment in a line: torsin A mutant lysate binding on microarrays – cell lysate, small-molecule microarray, COS7 lysate, 635/667 nm fluorescence, primary screen (AID 1150).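 Also: score pools 667 nm emission and signal to noise measuring lysate protein binding.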 The note with it: COS7 hTOR1A mutant lysate, 635 nm fluorescence, higher = more signal.
Test [20] relates to Sonic hedgehog protein (Shh). Nature of the test: Sonic hedgehog microarray binding compounds – biochemical, small-molecule microarray, 635/667 nm fluorescence, primary screen (AID 1151).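 Also: Shh protein binding to compounds spotted on small-molecule microarray slides; score combines spot fluorescence intensity with signal-to-noise across triplicate slides.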 The note with it: 635 nm fluorescence, higher = more signal.

The source made the active and inactive calls. Unless noted, no rule for the calls is given here.

Sequence of Follistatin (Homo sapiens) (P19883 whole entry, looked up): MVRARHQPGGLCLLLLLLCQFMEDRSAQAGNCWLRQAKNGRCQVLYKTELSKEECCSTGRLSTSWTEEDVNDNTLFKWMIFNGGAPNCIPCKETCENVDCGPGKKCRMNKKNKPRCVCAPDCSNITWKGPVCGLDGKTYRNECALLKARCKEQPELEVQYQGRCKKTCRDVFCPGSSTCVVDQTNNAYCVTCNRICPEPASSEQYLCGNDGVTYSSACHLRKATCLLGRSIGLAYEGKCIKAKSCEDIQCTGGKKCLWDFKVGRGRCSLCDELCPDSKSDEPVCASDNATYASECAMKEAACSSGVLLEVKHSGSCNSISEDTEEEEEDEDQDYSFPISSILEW
Sequence of Fibroblast growth factor 2 (Homo sapiens) (P09038 whole entry, looked up): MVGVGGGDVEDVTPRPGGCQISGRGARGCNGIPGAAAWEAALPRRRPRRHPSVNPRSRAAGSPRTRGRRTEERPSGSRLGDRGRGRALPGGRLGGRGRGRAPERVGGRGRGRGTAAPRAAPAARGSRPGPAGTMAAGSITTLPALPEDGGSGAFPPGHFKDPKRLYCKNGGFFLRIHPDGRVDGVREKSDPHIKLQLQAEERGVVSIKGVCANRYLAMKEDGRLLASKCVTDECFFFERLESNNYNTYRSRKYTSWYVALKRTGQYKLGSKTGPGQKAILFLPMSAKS
Sequence of Streptavidin (Streptomyces avidinii) (P22629 whole entry, looked up): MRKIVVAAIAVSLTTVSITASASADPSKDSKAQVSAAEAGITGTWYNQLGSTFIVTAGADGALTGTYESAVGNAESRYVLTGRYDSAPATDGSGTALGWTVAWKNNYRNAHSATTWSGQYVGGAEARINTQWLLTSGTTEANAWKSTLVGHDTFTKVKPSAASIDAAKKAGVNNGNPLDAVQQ
Sequence of Luciferin 4-monooxygenase (Photinus pyralis) (P08659 whole entry, looked up): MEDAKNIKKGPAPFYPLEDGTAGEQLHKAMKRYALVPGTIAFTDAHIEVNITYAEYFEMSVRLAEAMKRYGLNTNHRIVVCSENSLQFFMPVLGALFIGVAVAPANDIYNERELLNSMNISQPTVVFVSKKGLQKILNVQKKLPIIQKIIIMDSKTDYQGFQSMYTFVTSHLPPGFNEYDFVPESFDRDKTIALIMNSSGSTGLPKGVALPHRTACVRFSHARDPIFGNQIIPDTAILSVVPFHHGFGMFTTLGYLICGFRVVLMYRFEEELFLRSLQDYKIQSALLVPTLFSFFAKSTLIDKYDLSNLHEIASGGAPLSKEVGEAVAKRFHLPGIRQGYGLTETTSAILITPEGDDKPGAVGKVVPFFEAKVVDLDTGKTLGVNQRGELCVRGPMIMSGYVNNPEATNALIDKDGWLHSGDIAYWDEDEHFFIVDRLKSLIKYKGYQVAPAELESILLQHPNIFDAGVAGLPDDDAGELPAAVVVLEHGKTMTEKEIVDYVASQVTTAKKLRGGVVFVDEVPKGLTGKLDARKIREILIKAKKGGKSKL
Sequence of Focal adhesion kinase 1 (Homo sapiens) (Q05397 whole entry, looked up): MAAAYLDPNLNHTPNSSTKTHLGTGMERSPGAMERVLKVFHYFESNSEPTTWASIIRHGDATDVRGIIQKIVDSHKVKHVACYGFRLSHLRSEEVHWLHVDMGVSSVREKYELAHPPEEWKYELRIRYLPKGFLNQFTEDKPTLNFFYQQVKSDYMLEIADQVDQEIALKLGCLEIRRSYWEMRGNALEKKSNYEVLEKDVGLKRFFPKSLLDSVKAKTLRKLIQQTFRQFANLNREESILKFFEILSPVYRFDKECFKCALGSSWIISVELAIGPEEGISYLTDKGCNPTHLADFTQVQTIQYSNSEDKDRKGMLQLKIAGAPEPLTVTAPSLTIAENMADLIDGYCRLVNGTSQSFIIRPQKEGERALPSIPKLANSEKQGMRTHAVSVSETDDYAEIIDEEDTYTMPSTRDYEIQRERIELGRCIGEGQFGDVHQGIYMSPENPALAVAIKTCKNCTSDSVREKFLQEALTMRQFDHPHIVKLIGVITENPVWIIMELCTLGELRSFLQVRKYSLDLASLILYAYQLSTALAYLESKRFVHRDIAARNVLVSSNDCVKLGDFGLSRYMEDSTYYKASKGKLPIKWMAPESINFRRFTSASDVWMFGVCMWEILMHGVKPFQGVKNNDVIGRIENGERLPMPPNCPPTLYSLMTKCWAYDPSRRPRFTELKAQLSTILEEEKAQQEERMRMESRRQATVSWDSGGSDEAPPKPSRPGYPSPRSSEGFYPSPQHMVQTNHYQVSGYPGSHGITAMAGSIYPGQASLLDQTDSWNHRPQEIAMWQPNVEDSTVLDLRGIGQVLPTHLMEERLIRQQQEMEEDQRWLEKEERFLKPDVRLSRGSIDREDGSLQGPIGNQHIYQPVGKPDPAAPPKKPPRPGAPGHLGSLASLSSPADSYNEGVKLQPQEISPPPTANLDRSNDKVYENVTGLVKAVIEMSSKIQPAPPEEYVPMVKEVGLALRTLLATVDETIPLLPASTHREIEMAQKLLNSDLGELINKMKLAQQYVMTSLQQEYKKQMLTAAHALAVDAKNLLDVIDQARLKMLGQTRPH
Sequence of Torsin-1A (Homo sapiens) (O14656 whole entry, looked up): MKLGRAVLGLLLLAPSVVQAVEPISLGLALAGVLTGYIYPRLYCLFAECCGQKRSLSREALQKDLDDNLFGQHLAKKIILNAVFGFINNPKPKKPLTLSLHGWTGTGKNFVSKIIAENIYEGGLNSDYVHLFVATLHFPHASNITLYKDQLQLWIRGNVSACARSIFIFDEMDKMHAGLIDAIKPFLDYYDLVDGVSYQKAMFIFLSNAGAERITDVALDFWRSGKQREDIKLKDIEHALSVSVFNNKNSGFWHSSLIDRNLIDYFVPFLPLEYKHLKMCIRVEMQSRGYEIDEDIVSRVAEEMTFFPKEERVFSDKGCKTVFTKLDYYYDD

`C=C[C@H](OC)[C@@H](OC(=O)Nc1ccc(SC)cc1)c1ccc(O)c(F)c1`: the composite z-score in [1] is 0.705; in [2], 0.0378; in test [3], -0.264; in test [4], 0.756; in test [5] it was 0.171; in test [6] it was 0.781. Also, the composite z-score in test [8] is -0.0871; in test [9], 0.0251; in test [11], 0.418; in [16], -0.174; in test [17], -0.0695; in [18] it was 0.373. The results for the composite z-score in test [19] and in test [20] were 0.23 and 1.6, respectively. Moreover, the z-score is -0.97 in [7]; -3.45 (inactive) in [10]; -0.731 (inactive) in test [12]; -0.782 (inactive) in test [13]; 5.83 (inactive) in [14]; -0.362 (inactive) in [15].
As to `NC(=O)NCC#Cc1ccc2c(c1)[C@]1(C(=O)N2)[C@H](C(N)=O)[C@H]2C(=O)O[C@H](c3ccccc3)[C@H](c3ccccc3)N2[C@@H]1c1ccccc1OCCO`, the composite z-score in test [1] is -0.22; in [2] it was 1.01; in test [3], -0.0788; in [4] it was 0.543; in test [5] it was 1.23; in test [6], 0.66. Moreover, the composite z-score stood at 0.472 in test [8]; 0.174 in test [9]; 0.0902 in [11]; 0.28 in test [16]; 0.0091 in test [17]; 0.247 in test [18]. Besides, the composite z-score in test [19] worked out at 0.396; in [20], 1.18. For the same compound, the z-score was -0.525 in [7]; 0.171 (inactive) in [10]; 0.463 (inactive) in test [12]; -0.258 (inactive) in test [13]; 0.918 (inactive) in test [14]; -0.447 (inactive) in test [15].
Consider `COCCOC(=O)N1C(=O)[C@@]2(c3cc(C#CCCO)ccc31)[C@H](c1ccc(OCCO)cc1)N1[C@H](c3ccccc3)[C@H](c3ccccc3)OC(=O)[C@H]1[C@@H]2C(=O)NC[C@H](O)c1ccccc1`, for which the composite z-score in test [1] is 1.23; in test [2], 1.21; in test [3], 0.76; in test [4], 0.883; in [5], 1.39; in test [6] it was 1.36. Besides, the composite z-score in test [8] was determined as 1.24; in [9], 0.728; in test [11], 0.619; in [16], 0.427; in test [17] it was 0.0183; in [18], 0.703. The composite z-score in [19] worked out at 1.16; in test [20], 1.7. Also, the z-score in test [7] is -1.15; in test [10] it was -0.216 (inactive); in [12], -2.79 (inactive); in test [13], -0.668 (inactive); in test [14], -1.42 (inactive); in test [15], -0.137 (inactive).
As for `O=C(N1CCCCC1)[C@@]1(CCS(=O)(=O)c2ccccc2)N=C(c2ccc(OCCCO)cc2)O[C@H]1c1ccccc1`, the composite z-score in test [1] is 1.9; in [2], 1.26; in test [3], 0.556; in [4] it was 0.328; in [5] it was 1.25; in test [6], -0.0973. In addition, the composite z-score in test [8] was -0.0953; in test [9], 0.0324; in test [11], 1.31; in [16], -0.123; in test [17], -0.0112; in [18], 1.06. Also, the composite z-score in test [19] is 0.623; in [20] it was -0.442. Further, the z-score in [7] was 0.216; in [10], -1.32 (inactive); in test [12] it was -5.06 (inactive); in test [13], -0.725 (inactive); in [14] it was 0.909 (inactive); in test [15], -0.516 (inactive).
As to `CC(C)C[C@@H]1NC(=O)[C@H]2C[C@@H](C(=O)NCCCCCC[N+](C)(C)C)[C@@H](c3ccc(O)cc3)N2C1=O`, the composite z-score in [1] is 2.28; in test [2] it was -0.194; in test [3], -0.188; in test [4], -1.44; in test [5] it was 1.16; in [6], 0.839. The composite z-score is 0.467 in test [8]; 0.952 in test [9]; -0.266 in [11]; -0.308 in test [16]; -0.0719 in [17]; 0.87 in test [18]. Besides, the composite z-score in test [19] turned out to be 0.951; in test [20], 1.7. Also, the z-score in test [7] was -0.603; in test [10], 0.779 (inactive); in test [12], -0.0365 (inactive); in test [13], -0.337 (inactive); in test [14], -0.122 (inactive); in test [15] it was -0.281 (inactive).

The values are drawn from PubChem BioAssay.
